Experimental data as given in PubChem BioAssay.
Calls of active or inactive are those of the source.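 Rule for the calls, unless noted: active = NADPH fluorescence slope more negative than the mean of all samples by about 3 SD, 99.7% confidence; inactive = the rest.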

Assays:
[1] = inhibitors of TNFa-induced NFkB p65 translocation, primary screen, imaging, HUVEC, MLSMR starter and 10KST1 sets (AID 438;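 active = inhibition above 20% together with a positive visual image hit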;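 note: compound added about 3h40 before a 20 min TNFalpha stimulation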;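 for inhibition: signal is the nuclear over cytoplasmic p65 intensity ratio per well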); conditions: HUVEC TNFa-induced p65 nuclear translocation; cell count: measured here: nuclei count (cytotoxicity indicator), at 2.08 µM; inhibition: at 2 µM, stronger effect = higher value, 0% TNFa-plus-vehicle, 100% no-TNFa wells
[2] = reduction of polyQ htt aggregates in cells – imaging, exon1htt(103Q)mCFP cells, high-content imaging, primary screen (AID 483;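 active = visual image review flags a hit and inhibition of aggregation exceeds 20%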;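 note: compound exposure lasted 3 days before fixation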;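 for nuclei count: percent of the per-plate median nuclei count of sample wells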); conditions: exon1htt(103Q)mCFP cell line, aggregate imaging, at 2 µM; inhibition of aggregation: stronger effect = higher value; nuclei count: measured here: cell count, toxicity
[3] = endothelial E-selectin expression blockers – imaging, HUVEC, immunofluorescence, MLSMR starter and 10KST1 sets, primary screen (AID 487;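 active = visually confirmed hit in the image check and inhibition above 20%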;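 for inhibition: signal is fraction of cell area covered by stained E-selectin grains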;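 for nuclei count: 100% = median nuclei count of all wells on the same plate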); conditions: HUVEC TNFalpha-induced E-selectin immunofluorescence imaging, at 2 µM; inhibition: stronger effect = higher value; nuclei count: measured here: cell number, toxicity
[4] = biological target: Voltage-gated potassium channel subunit beta-2 (Rattus norvegicus) (UniProt P62483); assay: inhibitors of rat Kvbeta2 reductase activity – biochemical, NADPH fluorescence, primary screen (AID 622;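 active = fluorescence slope higher than the sample average by over 3 SD, cut at about -0.22 in these data, passing the limit was not always enough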;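 note: slope of raw intensity against log time taken from 70 to 1610 s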); conditions: recombinant KvBeta, 4-cyanobenzaldehyde reduction, at 10 µM, stronger effect = higher value
[5] = biological target: Voltage-gated potassium channel subunit beta-2 (Rattus norvegicus) (UniProt P62483); assay: enhancers of rat Kvbeta2 NADPH turnover – biochemical, NADPH fluorescence, primary screen (AID 623); conditions: Recombinant KvBeta, NADPH fluorescence decrease slope, 10 min; at 10 µM; stronger effect = lower value;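 note: fluorescence intensity change per second fitted from 20 to 320 s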
[6] = biological target: Alpha-2C adrenergic receptor (Homo sapiens) (UniProt P18825); assay: compounds altering alpha2C-coupled GIRK flux – cell-based, HEK293 alpha2C/GIRK1/2, thallium flux, primary screen (AID 624;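 active = fluorescence slope after compound addition differing from the mean of all screened samples at 99.7% confidence, in either direction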;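 note: slope of fluorescence ratio to pre-addition baseline per second over 15 to 24 s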); conditions: thallium flux BTC fluorescence, at 10 µM, actives lie on both sides
[7] = blockers of RIG-like receptor reporter activation – cell-based, Sendai virus stimulus, luciferase, 10K MLSCN set, TLR/RLR signaling modifier project, primary screen (AID 602276;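 active = inhibition at or above 50% at 10 µM; inactive = inhibition below 50%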;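 note: firefly luciferase from ISG56 promoter only with Renilla not read in this screen; 0% = Sendai virus plus DMSO and 100% = medium plus DMSO without virus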); conditions: HEK293 RL24 IRF3 luciferase reporter, at 10 µM, stronger effect = higher value
[8] = TLR3 IRF3 reporter activation blockers – cell-based, poly I:C stimulus, luciferase, 10K MLSCN set, primary screen (AID 602277;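 active = inhibition of the reporter signal at or above 50%; inactive = inhibition below 50%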); conditions: HEK293-TLR3 RL24 IRF3 luciferase reporter, at 10 µM, stronger effect = higher value

Chain of Voltage-gated potassium channel subunit beta-2 (Rattus norvegicus) (P62483 whole entry, looked up): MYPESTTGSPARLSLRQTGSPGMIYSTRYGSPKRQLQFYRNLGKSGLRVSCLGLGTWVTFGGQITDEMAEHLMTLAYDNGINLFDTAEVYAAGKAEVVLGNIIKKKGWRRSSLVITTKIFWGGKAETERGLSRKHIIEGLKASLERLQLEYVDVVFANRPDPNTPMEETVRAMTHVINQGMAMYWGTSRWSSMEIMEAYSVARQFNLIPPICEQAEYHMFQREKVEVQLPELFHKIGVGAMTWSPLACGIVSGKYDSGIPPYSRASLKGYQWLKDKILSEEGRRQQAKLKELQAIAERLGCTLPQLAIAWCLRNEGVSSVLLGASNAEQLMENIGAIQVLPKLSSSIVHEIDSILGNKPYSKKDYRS
Chain of Alpha-2C adrenergic receptor (Homo sapiens) (P18825 whole entry, looked up): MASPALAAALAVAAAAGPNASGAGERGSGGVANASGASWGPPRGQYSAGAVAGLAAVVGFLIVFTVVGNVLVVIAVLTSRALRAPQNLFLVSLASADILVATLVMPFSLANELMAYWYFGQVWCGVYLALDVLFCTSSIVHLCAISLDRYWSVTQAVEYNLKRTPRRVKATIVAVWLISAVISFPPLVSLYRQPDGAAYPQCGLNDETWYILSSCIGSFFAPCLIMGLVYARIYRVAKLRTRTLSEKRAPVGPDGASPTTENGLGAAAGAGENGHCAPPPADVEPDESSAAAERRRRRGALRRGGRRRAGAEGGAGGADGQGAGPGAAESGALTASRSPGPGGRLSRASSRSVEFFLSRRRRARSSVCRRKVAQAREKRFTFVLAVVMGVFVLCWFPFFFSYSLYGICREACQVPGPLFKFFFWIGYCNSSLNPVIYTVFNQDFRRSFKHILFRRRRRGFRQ

SMILES | cell count [1] | inhibition [1] | inhibition of aggregation [2] | nuclei count [2] [%] | inhibition [3] | nuclei count [3] [%] | fluorescence slope [4] | NADPH fluorescence slope [5] | slope [6] | inhibition [7] | inhibition [8]
COc1cc(C(c2sc3nc(C)nn3c2O)N2CC(C)CC(C)C2)cc(OC)c1OC (stereo not drawn) | 468 | -3.4% (inactive) | -10.7% (inactive) | 114 | -18.2% (inactive) | 109 | -0.505 (inactive) | -0.00015 (inactive) | 0.00579 (inactive) | 9.58% (inactive) | 18.7% (inactive)
COc1ccccc1C(=O)Nc1ccc(S(=O)(=O)N2CCCC2)cc1 | 676 | 2.2% (inactive) | 7.3% (inactive) | 114 | -22.4% (inactive) | 108 | -0.584 (inactive) | -2.5e-05 (inactive) | 0.0037 (inactive) | 8.65% (inactive) | -0.301% (inactive)
COc1ccc(C(=O)N2CCN(C3CCC(c4ccccc4)CC3)CC2)cc1OC (stereo not drawn) | 420 | -1.3% (inactive) | 20.2% (inactive) | 88.1 | 43.2% (inactive) | 83.9 | -0.436 (inactive) | -5.4e-05 (inactive) | 0.00292 (inactive) | 7.44% (inactive) | 17.6% (inactive)
COc1ccc(NC(=O)CSc2nc3c(c(=O)n2-c2ccc(F)cc2)SCC3)cc1 | 596 | -5.8% (inactive) | 20% (inactive) | 53.8 | -11.9% (inactive) | 91.5 | -0.541 (inactive) | -1.7e-05 (inactive) | 0.00814 (inactive) | 17.1% (inactive) | 26.3% (inactive)
COc1ccc(OC)c(CNC(=O)COc2cc(=O)n(C)c3ccccc23)c1 | 367 | 4.3% (inactive) | -8.1% (inactive) | 105 | 18% (inactive) | 100 | -0.349 (inactive) | -7.1e-06 (inactive) | 0.00576 (inactive) | 6.07% (inactive) | 6.23% (inactive)
O=C(Nc1ccccc1N1CCOCC1)c1ccc2ccccc2n1 | 589 | -21.6% (inactive) | -18.1% (inactive) | 92.8 | 17.1% (inactive) | 94.6 | -0.39 (inactive) | -4.7e-05 (inactive) | 0.00386 (inactive) | -13.5% (inactive) | -46% (inactive)
Cc1ccc(Nc2nc(N)nc(CN3CCCCCC3)n2)cc1 | 350 | 6.8% (inactive) | 2.4% (inactive) | 96.1 | 69.8% (active) | 88.8 | -0.449 (inactive) | -2.5e-05 (inactive) | 0.00438 (inactive) | 8.97% (inactive) | 24.6% (inactive)
N#Cc1c(N)c(C(=O)c2ccccc2)n2c1CCCC2 | 270 | -3.7% (inactive) | -10.6% (inactive) | 86.4 | -11.6% (inactive) | 96.6 | -0.46 (inactive) | -1.7e-05 (inactive) | 0.006 (inactive) | -3.25% (inactive) | 14.6% (inactive)
COc1cccc(C(=O)OCn2nnc3ccccc3c2=O)c1OC | 750 | -25% (inactive) | 21% (inactive) | 99.5 | -17.8% (inactive) | 103 | -0.441 (inactive) | -2.9e-05 (inactive) | 0.00547 (inactive) | 11.8% (inactive) | 28.8% (inactive)
c1cc2c(cc1Cn1cnnn1)OCO2 | 599 | 2.1% (inactive) | -6.5% (inactive) | 107 | 26.6% (inactive) | 87.2 | -0.492 (inactive) | -6.9e-05 (inactive) | 0.00714 (inactive) | 13.3% (inactive) | 22.4% (inactive)
COC(=O)c1ccccc1NC(=O)N1CCCC1 | 380 | -0.9% (inactive) | 0.5% (inactive) | 99.5 | -45.5% (inactive) | 115 | -0.434 (inactive) | -3.7e-06 (inactive) | 0.00581 (inactive) | -4.5% (inactive) | 0.116% (inactive)
Cc1ccccc1CN1CCN(CC(=O)NCc2ccccc2)C1=O | 518 | -20.8% (inactive) | -45.2% (inactive) | 97.7 | -45.7% (inactive) | 114 | -0.42 (inactive) | -0.000111 (inactive) | 0.00614 (inactive) | 2.1% (inactive) | 24.6% (inactive)
O=S(=O)(NCc1ccc(Cl)cc1)c1cnc[nH]1 | 468 | 5% (inactive) | -5.7% (inactive) | 96.7 | -182% (inactive) | 129 | -0.538 (inactive) | -2e-05 (inactive) | 0.00614 (inactive) | -8.39% (inactive) | -18.3% (inactive)
COc1ccc(NC(=O)c2cc(C)on2)cc1OC | 377 | 3.7% (inactive) | -26.4% (inactive) | 111 | 22.1% (inactive) | 106 | -0.624 (inactive) | -3.2e-06 (inactive) | 0.00386 (inactive) | 6.93% (inactive) | -8.62% (inactive)
CN(CCc1ccccn1)c1ncnc2[nH]ncc12 | 591 | 8.1% (inactive) | -1.4% (inactive) | 71.8 | 55.8% (active) | 63.8 | -0.325 (inactive) | -3.6e-05 (inactive) | 0.0053 (inactive) | -24.6% (inactive) | -53.4% (inactive)
CCCCn1nnc(NC(=O)Cc2ccc(Cl)cc2)n1 | 618 | 7.7% (inactive) | 23.9% (inactive) | 91.6 | -66% (inactive) | 106 | -0.44 (inactive) | -6.8e-05 (inactive) | 0.00393 (inactive) | 1.51% (inactive) | 19.5% (inactive)
C=C(C)COc1ccc(-c2n[nH]c(C)c2-c2ccccc2)c(O)c1 | 456 | -8% (inactive) | 3.7% (inactive) | 99.2 | 0.8% (inactive) | 81.8 | -0.46 (inactive) | -3.2e-05 (inactive) | 0.00246 (inactive) | -6.65% (inactive) | 11.2% (inactive)
Cc1c(C(=O)O)c(-c2ccccc2)nn1-c1ccccc1 | 119 | 12.1% (inactive) | 3.2% (inactive) | 85.6 | -11.7% (inactive) | 127 | -0.39 (inactive) | -0.000126 (inactive) | 0.00692 (inactive) | 15% (inactive) | -3.71% (inactive)
O=C(O)c1c(Cl)c(Cl)c(Cl)c(Cl)c1C(=O)N1CCOCC1 | 530 | -10.7% (inactive) | -17.6% (inactive) | 112 | 12.7% (inactive) | 112 | -0.618 (inactive) | -3.3e-05 (inactive) | 0.00588 (inactive) | 7.47% (inactive) | 5.92% (inactive)
COCCN(CCOC)S(=O)(=O)c1ccc(C(=O)Nc2nnc(C3CC3)o2)cc1 | 390 | -0.2% (inactive) | 0% (inactive) | 102 | 44.1% (inactive) | 100 | -0.484 (inactive) | -3.8e-05 (inactive) | 0.00677 (inactive) | 16.9% (inactive) | 24.5% (inactive)
CC(C)C(C(=O)Nc1ccc2c(c1)OCCO2)N1C(=O)c2ccccc2C1=O (stereo not drawn) | 552 | -4.3% (inactive) | 7% (inactive) | 104 | -63.7% (inactive) | 147 | -0.3 (inactive) | 1.8e-07 (inactive) | 0.00511 (inactive) | 2.16% (inactive) | 12.8% (inactive)
COc1cccc2sc(NC(=O)c3ccc(S(=O)(=O)N4CCOCC4)cc3)nc12 | 357 | 0.5% (inactive) | 8.5% (inactive) | 74.7 | -21% (inactive) | 104 | -0.289 (inactive) | -2.5e-05 (inactive) | 0.00479 (inactive) | 10.2% (inactive) | 9.3% (inactive)
Cc1cccc(Nc2nc3c(c(=O)n(C)c(=O)n3C)n2Cc2ccccc2)c1 | 470 | 7.2% (inactive) | 6.5% (inactive) | 94.7 | -73.5% (inactive) | 106 | -0.588 (inactive) | -2.8e-05 (inactive) | 0.00618 (inactive) | 3.57% (inactive) | 20.4% (inactive)
c1ccc(CC2CCN(c3nc4ccccc4n4nnnc34)CC2)cc1 | 373 | -13.8% (inactive) | -7.8% (inactive) | 102 | -63.7% (inactive) | 114 | -0.312 (inactive) | -3.7e-05 (inactive) | 0.00583 (inactive) | 7.26% (inactive) | 13.6% (inactive)
CCCc1c(O)nc(SCC(=O)NCCc2ccc(OC)c(OC)c2)[nH]c1=O | 581 | -10.8% (inactive) | 5.3% (inactive) | 73.8 | 38.4% (inactive) | 82.7 | -0.486 (inactive) | -3.3e-05 (inactive) | 0.00432 (inactive) | 13.2% (inactive) | 13.9% (inactive)
C/C=C/COC(=O)c1[nH]c2c(c1C)C(=O)CC(c1ccc(N(C)C)cc1)C2 (stereo not drawn) | 699 | 1.8% (inactive) | 14.4% (inactive) | 79.6 | -46.6% (inactive) | 115 | -0.543 (inactive) | -2.2e-05 (inactive) | 0.00679 (inactive) | -29.1% (inactive) | -68.7% (inactive)
CCCN1CC23C=CC(O2)C(C(=O)O)C3C1=O (stereo not drawn) | 833 | -8.7% (inactive) | -27.3% (inactive) | 109 | -58.4% (inactive) | 124 | -0.518 (inactive) | -8.6e-07 (inactive) | 0.00688 (inactive) | 6.27% (inactive) | 15.9% (inactive)
COc1ccccc1C(=O)OCn1nnc2ccccc2c1=O | 714 | -21.1% (inactive) | 6.6% (inactive) | 103 | -15.2% (inactive) | 106 | -0.421 (inactive) | -4e-05 (inactive) | 0.00465 (inactive) | 12.3% (inactive) | 22.5% (inactive)
